Data: PubChem BioAssay AID1159580 (chemical genetic matrix, 2015)
Several values for one entry are separate records, joined by “and”; a condition that tells them apart may be missing. Identical values can stand only once. The whole screen tested about 5,500 compounds, of which about 2,000 (36%) were called active. Inconclusive results (about 18%) are left out. No stated cut-off is given here; in the data, active means normalized growth mostly below about 0.91 (no sharp cut-off); inconclusive means no clear call, values can overlap the other calls; inactive means mostly above about 0.92. This is one part of the list.

Experiment: chemical genetic growth profiling, strain panel (AID 1159580);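 further: tested at 20 µM; growth read once vehicle control cultures reached saturation at 30 °C; 1 = growth at the plate median or of vehicle wells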
Conditions: S. cerevisiae deletion strains, growth OD

Measured: normalized growth

CC(=O)[C@@]1(O)CCC2C3C[C@H](C)C4=CC(=O)C=CC4(C)[C@@]3(F)[C@@H](O)C[C@@]21C (stereo partly drawn)
inactive: locus YAL013W, strain DEP1, stronger effect = lower value 0.995 | locus YAL021C, strain ccr4, stronger effect = lower value 0.965 | locus YAL026C, strain drs2, stronger effect = lower value 0.966 | locus YAL030W, strain snc1, stronger effect = lower value 0.961 | locus YBL061C, strain skt5, stronger effect = lower value 0.976 | locus YBR009C, strain hhf1, stronger effect = lower value 0.931 | locus YBR021W, strain FUR4, stronger effect = lower value 0.99 | locus YBR023C, strain chs3, stronger effect = lower value 0.969 | locus YBR171W, strain sec66, stronger effect = lower value 0.973 | locus YBR229C, strain ROT2, stronger effect = lower value 1.01 | locus YBR231C, strain swc5, stronger effect = lower value 0.975 | locus YBR279W, strain paf1, stronger effect = lower value 0.98 | locus YCL011C, strain gbp2, stronger effect = lower value 0.964 | locus YCL016C, strain dcc1, stronger effect = lower value 0.963 | locus YCL029C, strain bik1, stronger effect = lower value 0.997 | locus YCL069W, strain vba3, stronger effect = lower value 0.979 | locus YCR088W, strain abp1, stronger effect = lower value 0.973 | locus YDL005C, strain med2, stronger effect = lower value 0.962 | locus YDL035C, strain GPR1, stronger effect = lower value 0.986 | locus YDL040C, strain nat1, stronger effect = lower value 0.983 | locus YDL074C, strain BRE1, stronger effect = lower value 0.981 | locus YDL101C, strain DUN1, stronger effect = lower value 1.02 | locus YDL134C, strain PPH21, stronger effect = lower value 0.99 | locus YDL185W, strain tfp1, stronger effect = lower value 1.03 | locus YDL192W, strain arf1, stronger effect = lower value 1.01 | locus YDR001C, strain nth1, stronger effect = lower value 0.977 | locus YDR069C, strain doa4, stronger effect = lower value 0.969 | locus YDR101C, strain arx1, stronger effect = lower value 0.971 | locus YDR137W, strain rgp1, stronger effect = lower value 0.975 | locus YDR150W, strain NUM1, stronger effect = lower value 0.991 | locus YDR159W, strain sac3, stronger effect = lower value 0.929 | locus YDR162C, strain NBP2, stronger effect = lower value 0.984 | locus YDR195W, strain ref2 0.98 | locus YDR297W, strain sur2, stronger effect = lower value 0.975 | locus YDR318W, strain mcm21, stronger effect = lower value 1.01 | locus YDR334W, strain swr1, stronger effect = lower value 0.976 | locus YDR335W, strain msn5, stronger effect = lower value 0.965 | locus YDR388W, stronger effect = lower value 1.01 | locus YDR392W, strain spt3, stronger effect = lower value 0.936 | locus YDR502C, strain sam2, stronger effect = lower value 1.01 | locus YEL003W, strain gim4, stronger effect = lower value 0.971 | locus YEL037C, strain rad23, stronger effect = lower value 0.975 | locus YEL061C, strain CIN8 (second series), stronger effect = lower value 0.962 | locus YEL061C, strain CIN8, stronger effect = lower value 0.989 | locus YER015W, strain faa2, stronger effect = lower value 0.977 | locus YER016W, strain bim1, stronger effect = lower value 0.933 | locus YER110C, stronger effect = lower value 1.02 | locus YER111C, strain swi4, stronger effect = lower value 0.969 | locus YER155C, strain BEM2 (second series), stronger effect = lower value 1.03 | locus YER155C, strain BEM2, stronger effect = lower value 1.01 | locus YER167W, strain BCK2, stronger effect = lower value 0.988 | locus YFR010W, strain ubp6, stronger effect = lower value 0.953 | locus YGL078C, strain dbp3, stronger effect = lower value 1 | locus YGL086W, strain mad1, stronger effect = lower value 0.985 | locus YGL167C, strain pmr1, stronger effect = lower value 0.977 | locus YGL173C, strain kem1, stronger effect = lower value 0.976 | locus YGL227W, strain vid30, stronger effect = lower value 0.988 | locus YGL240W, strain doc1, stronger effect = lower value 0.955 | locus YGL248W, strain PDE1, stronger effect = lower value 1.01 | locus YGL253W, strain hxk2, stronger effect = lower value 0.961 | locus YGR078C, strain PAC10, stronger effect = lower value 1 | locus YGR135W, strain pre9, stronger effect = lower value 1.05 | locus YGR252W, strain gcn5, stronger effect = lower value 1.08 | locus YHR013C, strain ard1, stronger effect = lower value 0.905 | locus YHR027C, strain rpn1, stronger effect = lower value 0.971 | locus YHR030C, strain SLT2, stronger effect = lower value 0.979 and 0.988 | locus YHR079C, strain IRE1 (second series), stronger effect = lower value 1.01 | locus YHR079C, strain IRE1, stronger effect = lower value 0.971 | locus YHR094C, strain hxt1, stronger effect = lower value 1.01 | locus YHR129C, strain ARP1, stronger effect = lower value 1.01 | locus YHR142W, strain chs7, stronger effect = lower value 0.96 | locus YHR200W, strain rpn10, stronger effect = lower value 1.01 | locus YIL066C, strain RNR3, stronger effect = lower value 0.996 | locus YIL073C, strain SPO22, stronger effect = lower value 1.02 | locus YIL125W, strain kgd1, stronger effect = lower value 1 | locus YIR030C, strain dcg1, stronger effect = lower value 1 | locus YJL092W, strain hpr5, stronger effect = lower value 0.983 | locus YJL095W, strain BCK1 (second series), stronger effect = lower value 0.985 | locus YJL095W, strain BCK1, stronger effect = lower value 1.02 and 0.999 | locus YJL115W, strain asf1, stronger effect = lower value 0.954 | locus YJL129C, strain trk1, stronger effect = lower value 0.968 | locus YJL134W, strain LCB3, stronger effect = lower value 1.01 | locus YJL154C, strain vps35, stronger effect = lower value 0.984 | locus YJL164C, strain tpk1, stronger effect = lower value 0.937 | locus YJL166W, strain qcr8, stronger effect = lower value 0.979 | locus YJL168C, strain set2, stronger effect = lower value 1 | locus YJL187C, strain SWE1 (second series), stronger effect = lower value 1.02 | locus YJR043C, strain POL32, stronger effect = lower value 0.99
